Results filed as inconclusive are left out. The source made the active and inactive calls. The calls were made as follows, unless noted: active = hit-call score of the fitted dose curve at least 0.9, where 1 is the maximum; inconclusive = response in the unintended direction; inactive = score below 0.9.
Assays:
[1] = target: Steroid hormone receptor ERR1 (Homo sapiens) (UniProt P11474); experiment: ATG_ERRa_TRANS: Attagene TRANS-FACTORIAL HepG2 Assay for human Estrogen-Related Receptor alpha (ERRa) (AID 2282971); settings: HepG2 Attagene TRANS reporter, ERRa transactivation
Steroid hormone receptor ERR1 (Homo sapiens), sequence (P11474 whole entry, looked up, the tested form may be a part): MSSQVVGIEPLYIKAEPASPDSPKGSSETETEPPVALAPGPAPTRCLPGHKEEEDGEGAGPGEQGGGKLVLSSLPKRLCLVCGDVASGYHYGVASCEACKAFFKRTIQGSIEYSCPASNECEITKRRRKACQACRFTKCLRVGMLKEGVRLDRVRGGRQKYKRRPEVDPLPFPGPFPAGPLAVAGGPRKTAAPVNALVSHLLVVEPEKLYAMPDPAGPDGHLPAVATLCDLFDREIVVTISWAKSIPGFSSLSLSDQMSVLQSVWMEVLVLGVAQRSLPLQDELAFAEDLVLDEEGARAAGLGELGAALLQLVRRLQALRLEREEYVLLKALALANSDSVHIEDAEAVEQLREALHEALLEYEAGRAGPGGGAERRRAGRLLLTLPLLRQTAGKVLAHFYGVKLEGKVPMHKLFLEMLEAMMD
In short: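 HepG2 cells transiently transfected with GAL4-UAS reporter units and chimeric NR-Gal4 constructs; after 24 hour compound incubation, reporter mRNA quantified by RT-PCR, fluorescent labelling and capillary electrophoresis, gain of signal versus DMSO.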

[2] = target: X-box-binding protein 1 (Homo sapiens) (UniProt P17861); experiment: ATG_Xbp1_CIS: Attagene CIS-FACTORIAL HepG2 Assay for human X-box Binding Protein 1 (XBP1) (AID 2282972; active = hit-call score of the fitted dose curve at least 0.9, where 1 is the maximum; inactive = score below 0.9); settings: HepG2 XBP1 cis-element reporter, Attagene multiplex; actives raise or lower the signal
X-box-binding protein 1 (Homo sapiens), sequence (P17861 whole entry, looked up): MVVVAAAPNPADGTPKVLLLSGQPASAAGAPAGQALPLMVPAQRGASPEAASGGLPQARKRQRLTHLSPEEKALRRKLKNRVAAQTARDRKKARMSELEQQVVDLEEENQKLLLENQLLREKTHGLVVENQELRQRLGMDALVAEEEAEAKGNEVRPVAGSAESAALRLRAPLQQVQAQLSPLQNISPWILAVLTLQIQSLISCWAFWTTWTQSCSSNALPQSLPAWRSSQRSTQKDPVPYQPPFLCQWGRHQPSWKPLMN
In short: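 After a 24-hour chemical exposure of HepG2 cells carrying cis-regulated reporters, reporter mRNA levels are assessed. Quantification uses RT-PCR, 6-FAM labelling and capillary electrophoresis. Gain- or loss-of-signal is fitted against DMSO.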

[3] = ATG_M_19_TRANS: Attagene TRANS-FACTORIAL HepG2 Assay for M19 Transcription Factor (Internal Marker) (AID 2282974); settings: HepG2 Attagene TRANS-FACTORIAL M19 internal marker reporter
In short: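 24 h chemical exposure of transiently transfected HepG2 (MRTU library). RNA → oligo(dT) RT → PCR → 6-FAM labelling → HpaI cut → CE fluorescence. Positive-direction fit vs DMSO baseline; background internal-marker readout.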

[4] = target: Estrogen-related receptor gamma (Homo sapiens) (UniProt P62508); experiment: ATG_ERRg_TRANS: Attagene TRANS-FACTORIAL HepG2 Assay for human Estrogen-Related Receptor gamma (ERRg) (AID 2282977); settings: HepG2 Attagene TRANS reporter, ERRg transactivation;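 also: hits increase reporter signal over DMSO so potencies reflect activators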
Estrogen-related receptor gamma (Homo sapiens), sequence (P62508 whole entry, looked up, the tested form may be a part): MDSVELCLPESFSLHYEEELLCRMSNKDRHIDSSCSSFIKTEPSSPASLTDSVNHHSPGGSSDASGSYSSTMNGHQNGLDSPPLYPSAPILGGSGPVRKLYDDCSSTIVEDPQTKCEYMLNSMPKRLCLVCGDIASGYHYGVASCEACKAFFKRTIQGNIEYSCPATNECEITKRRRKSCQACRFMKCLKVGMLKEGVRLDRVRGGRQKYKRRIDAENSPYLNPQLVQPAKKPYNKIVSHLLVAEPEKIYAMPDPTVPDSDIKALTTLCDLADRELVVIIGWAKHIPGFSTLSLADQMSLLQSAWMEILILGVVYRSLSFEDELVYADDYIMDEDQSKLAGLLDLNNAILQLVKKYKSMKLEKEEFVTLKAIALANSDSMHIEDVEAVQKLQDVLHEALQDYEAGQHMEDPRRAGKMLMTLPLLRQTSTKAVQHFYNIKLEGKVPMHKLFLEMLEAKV
In short: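 HepG2 cells transiently transfected with multiplexed GAL4-UAS reporter units and chimeric NR-Gal4 constructs were exposed to test chemicals for 24 h. Reporter mRNA was measured by RT-PCR, 6-FAM primer extension, HpaI digestion and capillary electrophoresis; gain-of-signal versus DMSO.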

[5] = target: Oxysterols receptor LXR-alpha (Homo sapiens) (UniProt Q13133); experiment: ATG_LXRa_TRANS: Attagene TRANS-FACTORIAL HepG2 Assay for human Liver X Receptor alpha (LXRa) (AID 2282980); settings: HepG2 Attagene TRANS reporter, LXRa transactivation
Oxysterols receptor LXR-alpha (Homo sapiens), sequence (Q13133 whole entry, looked up, the tested form may be a part): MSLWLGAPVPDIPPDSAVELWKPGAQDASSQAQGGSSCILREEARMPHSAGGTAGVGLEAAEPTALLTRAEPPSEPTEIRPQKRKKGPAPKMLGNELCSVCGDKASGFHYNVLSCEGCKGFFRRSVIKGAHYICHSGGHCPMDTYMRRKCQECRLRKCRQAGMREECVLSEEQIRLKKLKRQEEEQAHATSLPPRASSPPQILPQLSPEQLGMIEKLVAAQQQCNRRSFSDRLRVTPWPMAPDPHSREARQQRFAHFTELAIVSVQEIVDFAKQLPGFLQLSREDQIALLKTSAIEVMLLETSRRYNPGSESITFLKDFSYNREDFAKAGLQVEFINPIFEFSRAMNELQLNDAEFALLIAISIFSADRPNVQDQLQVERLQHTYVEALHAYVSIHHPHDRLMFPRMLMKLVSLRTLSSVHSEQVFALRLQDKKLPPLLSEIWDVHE
In short: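 HepG2 cells transiently transfected with GAL4-UAS reporter units for chimeric NR-Gal4 proteins, exposed to chemicals for 24 h. Reporter mRNA quantified by RT-PCR and capillary electrophoresis; gain of signal fitted relative to DMSO.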

[6] = target: Hepatocyte nuclear factor 4-alpha (Homo sapiens) (UniProt P41235); experiment: ATG_HNF4a_TRANS: Attagene TRANS-FACTORIAL HepG2 Assay for human Hepatocyte Nuclear Factor 4 alpha (HNF4a) (AID 2282982); settings: HepG2 HNF4a transactivation reporter, mRNA readout
Hepatocyte nuclear factor 4-alpha (Homo sapiens), sequence (P41235 whole entry, looked up, the tested form may be a part): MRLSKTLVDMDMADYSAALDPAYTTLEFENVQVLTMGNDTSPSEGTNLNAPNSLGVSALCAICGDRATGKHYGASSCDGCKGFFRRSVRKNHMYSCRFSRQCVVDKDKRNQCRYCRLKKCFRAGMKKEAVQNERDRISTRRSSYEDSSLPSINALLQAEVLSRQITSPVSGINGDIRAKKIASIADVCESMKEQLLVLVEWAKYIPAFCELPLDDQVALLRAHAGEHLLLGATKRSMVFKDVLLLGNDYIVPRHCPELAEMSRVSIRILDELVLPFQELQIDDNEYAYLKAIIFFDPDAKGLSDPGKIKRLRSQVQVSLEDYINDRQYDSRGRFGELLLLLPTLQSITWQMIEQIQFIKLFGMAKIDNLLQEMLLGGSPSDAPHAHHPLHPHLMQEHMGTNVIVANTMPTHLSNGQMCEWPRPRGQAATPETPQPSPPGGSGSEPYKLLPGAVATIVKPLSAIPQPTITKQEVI
In short: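 Gain-of-signal mRNA induction, relative to DMSO vehicle, was read after 24 h compound treatment of HepG2 cells bearing transfected GAL4-UAS reporters. Detection used RT-PCR, 6-FAM primer extension and capillary electrophoresis.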

[7] = target: Nuclear receptor subfamily 4 group A member 2 (Homo sapiens) (UniProt P43354); experiment: ATG_NURR1_TRANS: Attagene TRANS-FACTORIAL HepG2 Assay for human Nuclear Receptor Related Protein 1 (NURR1) (AID 2282985); settings: HepG2 Attagene TRANS reporter, mRNA readout
In short: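 HepG2 / transient MRTU transfection / 24 h compound exposure / RT-PCR + CE fluorescence of reporter mRNA / gain-of-signal vs DMSO.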

[8] = target: Nuclear respiratory factor 1 (Homo sapiens) (UniProt Q16656); experiment: ATG_NRF1_CIS: Attagene CIS-FACTORIAL HepG2 Assay for human Nuclear Respiratory Factor 1 (NRF1) Orphan Gene (AID 2282987; active = hit-call score of the fitted dose curve at least 0.9, where 1 is the maximum; inactive = score below 0.9); settings: HepG2 NRF1 cis-element reporter, Attagene multiplex; actives raise or lower the signal
Nuclear respiratory factor 1 (Homo sapiens), sequence (Q16656 whole entry, looked up): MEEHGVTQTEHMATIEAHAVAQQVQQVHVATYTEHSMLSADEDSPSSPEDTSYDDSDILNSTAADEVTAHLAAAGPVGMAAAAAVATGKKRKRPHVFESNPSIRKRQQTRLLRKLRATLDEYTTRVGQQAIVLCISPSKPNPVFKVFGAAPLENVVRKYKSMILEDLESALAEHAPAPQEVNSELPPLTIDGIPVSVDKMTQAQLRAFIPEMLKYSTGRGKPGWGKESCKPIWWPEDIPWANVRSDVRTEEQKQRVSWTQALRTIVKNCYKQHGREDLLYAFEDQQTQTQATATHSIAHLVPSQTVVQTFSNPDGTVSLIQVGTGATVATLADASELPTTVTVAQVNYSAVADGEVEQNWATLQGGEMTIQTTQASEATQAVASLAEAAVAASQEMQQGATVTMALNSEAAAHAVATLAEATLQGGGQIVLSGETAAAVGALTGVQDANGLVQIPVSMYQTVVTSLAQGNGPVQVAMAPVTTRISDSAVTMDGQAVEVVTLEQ
In short: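 Endogenous NRF1-driven reporter transcription measured in transiently transfected human HepG2 liver cells. Readout: reporter mRNA by RT-PCR and capillary electrophoresis with fluorescence detection, 24 h post-dosing. Gain or loss of signal fitted relative to DMSO baseline.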

[9] = ATG_NFI_CIS: Attagene CIS-FACTORIAL HepG2 Assay for human Nuclear Factor I (NFI) (AID 2282989; active = hit-call score of the fitted dose curve at least 0.9, where 1 is the maximum; inactive = score below 0.9); settings: HepG2 cis-regulatory reporter, NFI response element transcription; actives raise or lower the signal
In short: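 Endogenous TF activity in HepG2 cells transiently transfected with cis-element-driven multiplexed reporter units, read 24 h after dosing. Reporter mRNA quantified by RT-PCR, 6-FAM labelling, HpaI digestion and capillary electrophoresis; bidirectional fit versus DMSO.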

[10] = target: Myc proto-oncogene protein (Homo sapiens) (UniProt P01106); experiment: ATG_Myc_CIS: Attagene CIS-FACTORIAL HepG2 Assay for human Myelocytomatosis (Myc) Proto-Oncogene Transcription Factor (AID 2282990; active = hit-call score of the fitted dose curve at least 0.9, where 1 is the maximum; inactive = score below 0.9); settings: HepG2, Attagene cis-reporter transcription factor activity; actives raise or lower the signal
Myc proto-oncogene protein (Homo sapiens), sequence (P01106 whole entry, looked up): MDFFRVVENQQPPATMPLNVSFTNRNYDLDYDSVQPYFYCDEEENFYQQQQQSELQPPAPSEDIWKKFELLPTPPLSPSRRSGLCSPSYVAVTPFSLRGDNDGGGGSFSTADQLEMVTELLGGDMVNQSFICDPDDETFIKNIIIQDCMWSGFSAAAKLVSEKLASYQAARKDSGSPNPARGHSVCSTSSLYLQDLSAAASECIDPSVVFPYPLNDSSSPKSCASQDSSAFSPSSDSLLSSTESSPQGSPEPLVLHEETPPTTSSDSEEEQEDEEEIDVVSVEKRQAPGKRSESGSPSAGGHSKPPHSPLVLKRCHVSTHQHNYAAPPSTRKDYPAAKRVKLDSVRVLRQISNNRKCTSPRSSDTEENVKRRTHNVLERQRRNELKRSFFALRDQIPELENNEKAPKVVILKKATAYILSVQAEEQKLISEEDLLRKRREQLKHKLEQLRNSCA
In short: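 Transiently transfected HepG2 cells bearing cis-promoter reporter units for endogenous transcription factors; 24 h exposure. Reporter mRNA measured by RT-PCR, 6-FAM primer extension, HpaI cut and capillary electrophoresis; bidirectional fit relative to DMSO.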

[11] = ATG_NRF2_ARE_CIS: Attagene CIS-FACTORIAL HepG2 Assay for human Nuclear Factor Erythroid 2 Related Factor 2 (NFR2) response to Antioxidant Response Elements (ARE) (AID 2282992; active = hit-call score of the fitted dose curve at least 0.9, where 1 is the maximum; inactive = score below 0.9); settings: HepG2 Attagene ARE/NRF2 reporter, transcription factor activity; actives raise or lower the signal
In short: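 Cis-factorial assay: transfected HepG2 reporter library, 24 h dosing, mRNA readout via RT-PCR/CE; DMSO-referenced bidirectional analysis.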

[12] = target: Glucocorticoid receptor (Homo sapiens) (UniProt P04150); experiment: ATG_GR_TRANS: Attagene TRANS-FACTORIAL HepG2 Assay for human Glucocorticoid Receptor (GR) (AID 2282978); settings: HepG2 Attagene TRANS GR reporter, mRNA transcription;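 also: activators score as hits since higher reporter transcript over DMSO is fitted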
Glucocorticoid receptor (Homo sapiens), sequence (P04150 whole entry, looked up, the tested form may be a part): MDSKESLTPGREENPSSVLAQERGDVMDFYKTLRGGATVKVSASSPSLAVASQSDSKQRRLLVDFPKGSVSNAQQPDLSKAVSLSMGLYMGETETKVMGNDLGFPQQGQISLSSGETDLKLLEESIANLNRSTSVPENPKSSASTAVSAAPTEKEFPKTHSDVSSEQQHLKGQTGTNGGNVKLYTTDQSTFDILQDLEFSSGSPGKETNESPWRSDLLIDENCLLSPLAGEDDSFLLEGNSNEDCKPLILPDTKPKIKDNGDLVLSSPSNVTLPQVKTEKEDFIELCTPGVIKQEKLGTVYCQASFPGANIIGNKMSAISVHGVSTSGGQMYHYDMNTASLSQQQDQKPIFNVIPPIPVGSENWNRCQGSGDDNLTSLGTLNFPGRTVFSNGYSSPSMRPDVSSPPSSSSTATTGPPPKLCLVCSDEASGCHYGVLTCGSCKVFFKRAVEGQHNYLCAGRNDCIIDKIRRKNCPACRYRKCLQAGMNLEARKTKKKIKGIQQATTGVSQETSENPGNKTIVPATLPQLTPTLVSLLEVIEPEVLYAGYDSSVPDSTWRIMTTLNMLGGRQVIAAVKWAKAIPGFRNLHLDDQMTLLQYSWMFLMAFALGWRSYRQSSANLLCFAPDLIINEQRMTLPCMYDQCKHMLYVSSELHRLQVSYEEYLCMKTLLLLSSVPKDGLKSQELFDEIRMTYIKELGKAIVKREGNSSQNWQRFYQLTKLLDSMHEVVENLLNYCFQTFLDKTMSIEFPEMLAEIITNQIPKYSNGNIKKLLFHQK
In short: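 Transient MRTU transfection of HepG2 (GAL4-UAS reporters, exogenous NR-GAL4 chimeras), 24 h dosing. Readout: reporter transcript via RT-PCR + capillary electrophoresis fluorescence. Positive direction vs DMSO baseline.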

[13] = target: Bile acid receptor (Homo sapiens) (UniProt Q96RI1); experiment: ATG_FXR_TRANS: Attagene TRANS-FACTORIAL HepG2 Assay for Farnesoid X Receptor (FXR) (AID 2282979); settings: HepG2 Attagene TRANS FXR-GAL4 reporter transcription;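 also: hits raise reporter mRNA above DMSO so AC50 marks FXR activation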
In short: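 HepG2 cells were transiently transfected with GAL4-UAS reporters driven by chimeric NR-Gal4 proteins and dosed for 24 h. Reporter mRNA was quantified by RT-PCR, fluorescent labelling, HpaI digestion and capillary electrophoresis, with gain of signal scored versus DMSO.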

[14] = target: Transcriptional activator Myb (Homo sapiens) (UniProt P10242); experiment: ATG_Myb_CIS: Attagene CIS-FACTORIAL HepG2 Assay for human Myeloblastosis (Myb) Proto-Oncogene Transcription Factor (AID 2282986; active = hit-call score of the fitted dose curve at least 0.9, where 1 is the maximum; inactive = score below 0.9); settings: HepG2 Attagene CIS-FACTORIAL Myb reporter transcription; actives raise or lower the signal
Transcriptional activator Myb (Homo sapiens), sequence (P10242 whole entry, looked up): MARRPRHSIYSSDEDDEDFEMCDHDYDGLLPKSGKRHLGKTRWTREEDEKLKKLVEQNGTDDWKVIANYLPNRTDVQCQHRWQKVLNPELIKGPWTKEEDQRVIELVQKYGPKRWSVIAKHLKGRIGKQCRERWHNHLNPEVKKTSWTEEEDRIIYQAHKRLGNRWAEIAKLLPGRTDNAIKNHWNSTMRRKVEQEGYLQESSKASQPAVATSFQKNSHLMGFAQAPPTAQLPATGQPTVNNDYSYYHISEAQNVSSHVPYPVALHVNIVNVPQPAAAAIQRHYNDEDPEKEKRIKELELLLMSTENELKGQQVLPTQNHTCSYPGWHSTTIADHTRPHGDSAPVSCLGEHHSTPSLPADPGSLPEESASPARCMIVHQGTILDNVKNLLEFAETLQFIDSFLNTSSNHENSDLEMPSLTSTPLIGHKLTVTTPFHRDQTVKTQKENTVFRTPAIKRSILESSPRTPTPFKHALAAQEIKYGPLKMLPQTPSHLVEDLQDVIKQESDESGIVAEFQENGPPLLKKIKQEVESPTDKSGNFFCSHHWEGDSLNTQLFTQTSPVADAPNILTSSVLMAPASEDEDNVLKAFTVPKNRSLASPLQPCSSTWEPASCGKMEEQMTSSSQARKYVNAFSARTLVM
In short: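 HepG2, transient MRTU transfection (cis-element promoters, endogenous TF activity), 24 h compound exposure. Readout: reporter mRNA via RT-PCR, 6-FAM labeling, HpaI digest, capillary electrophoresis. Gain/loss fit vs DMSO.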

[15] = target: Androgen receptor (Homo sapiens) (UniProt P10275); experiment: ATG_AR_TRANS: Attagene TRANS-FACTORIAL HepG2 Assay for human Androgen Receptor (AR) (AID 2282973); settings: HepG2 Attagene TRANS-FACTORIAL AR reporter transcription
In short: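 HepG2 cells transiently transfected with AR-Gal4 chimera and GAL4-UAS reporter units; chemical exposure 24 h. Reporter mRNA quantified by RT-PCR with fluorescent labelling and capillary electrophoresis; gain-of-signal fitted against DMSO.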

[16] = ATG_GAL4_TRANS: Attagene TRANS-FACTORIAL HepG2 Assay for GAL4 (Internal Marker) (AID 2282976); settings: HepG2 Attagene TRANS GAL4 internal marker reporter
In short: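 Background-control readout: GAL4-UAS reporter transcript in transiently transfected HepG2 cells after 24 h compound exposure. Measured by RT-PCR, 6-FAM primer extension, HpaI digest and capillary electrophoresis; gain-of-signal fit versus DMSO.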

[17] = ATG_M_06_TRANS: Attagene TRANS-FACTORIAL HepG2 Assay for M06 Transcription Factor (Internal Marker) (AID 2282983); settings: HepG2 Attagene TRANS M06 internal marker reporter
In short: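 HepG2 cells transiently transfected with GAL4-UAS multiple reporter units, dosed 24 h. Reporter RNA reverse-transcribed, PCR-amplified, 6-FAM-labeled, HpaI-digested and quantified by capillary electrophoresis; this internal-marker signal fitted upward relative to DMSO.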

[18] = ATG_M_32_TRANS: Attagene TRANS-FACTORIAL HepG2 Assay for M32 Transcription Factor (Internal Marker) (AID 2282984); settings: HepG2 Attagene TRANS M32 internal marker reporter
In short: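 Capillary electrophoresis of 6-FAM-labelled reporter fragments gives the signal; data fitted for gain over DMSO negative control. Source: HepG2 cells bearing transient multiple reporter transcription units, 24 h exposure.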

[19] = ATG_NF_kB_CIS: Attagene CIS-FACTORIAL HepG2 Assay for human Nuclear Factor Kappa B (NF-kB) (AID 2282991; active = hit-call score of the fitted dose curve at least 0.9, where 1 is the maximum; inactive = score below 0.9); settings: HepG2 Attagene cis-factorial NF-kB reporter mRNA; actives raise or lower the signal
In short: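 Read-out: reporter transcript levels quantified by RT-PCR plus capillary electrophoresis of 6-FAM-labelled, HpaI-cut fragments. Transfected HepG2 cells, 24 h compound exposure, endogenous NF-kB-driven cis element; gain or loss scored versus DMSO.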

[20] = target: Oxysterols receptor LXR-beta (Homo sapiens) (UniProt P55055); experiment: ATG_LXRb_TRANS: Attagene TRANS-FACTORIAL HepG2 Assay for human Liver X Receptor beta (LXRb) (AID 2282981); settings: HepG2 Attagene TRANS GAL4-LXRb reporter, mRNA
Oxysterols receptor LXR-beta (Homo sapiens), sequence (P55055 whole entry, looked up, the tested form may be a part): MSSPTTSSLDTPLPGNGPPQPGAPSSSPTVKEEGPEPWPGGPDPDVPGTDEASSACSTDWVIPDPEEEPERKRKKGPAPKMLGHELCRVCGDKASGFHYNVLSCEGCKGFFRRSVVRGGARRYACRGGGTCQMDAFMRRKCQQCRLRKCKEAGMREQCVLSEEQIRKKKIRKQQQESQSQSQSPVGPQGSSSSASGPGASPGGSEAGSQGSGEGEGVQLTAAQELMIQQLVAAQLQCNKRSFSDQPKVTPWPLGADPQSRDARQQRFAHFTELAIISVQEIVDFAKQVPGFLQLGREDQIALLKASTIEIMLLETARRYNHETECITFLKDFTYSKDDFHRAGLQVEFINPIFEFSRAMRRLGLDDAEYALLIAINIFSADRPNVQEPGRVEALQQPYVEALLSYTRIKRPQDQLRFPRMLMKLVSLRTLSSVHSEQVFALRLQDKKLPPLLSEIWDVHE
In short: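 Gain-of-signal mRNA reporter endpoint, DMSO as negative control. Transiently transfected HepG2 cells carrying the NR-Gal4 chimera and GAL4-UAS reporter units were treated 24 h; transcripts quantified by RT-PCR and capillary electrophoresis fluorescence.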

Measured: AC50

CC(C)(C)c1cc([N+](=O)[O-])cc(C(C)(C)C)c1O
active: [2] 4.78 µM | [7] 12.4 µM | [11] 2.48 µM
inactive: [1] | [3] | [4] | [5] | [6] | [8] | [9] | [10]

N#CCCC(Br)(C#N)CBr (centres undefined)
active: [2] 57.9 µM | [9] 54.3 µM
inactive: [1] | [3] | [12] | [13] | [7] | [14] | [8] | [10] | [11]

COC(F)(C(F)(F)C(F)(F)F)C(F)(C(F)(F)F)C(F)(F)F (centres undefined)
not listed: [4] | [19] | [20]
inactive: all other assays above

O=c1[nH]c2ccccc2n1C1CCN(CCCC(c2ccc(F)cc2)c2ccc(F)cc2)CC1
active: [11] 3.15 µM
not listed: [5] | [6] | [9] | [13] | [15] | [20]
inactive: all other assays above

COCC(=O)N(c1c(C)cccc1C)[C@H](C)C(=O)OC
not listed: [6] | [12] | [13] | [15] | [16] | [17] | [19] | [20]
inactive: all other assays above

Brc1ccc(Oc2c(Br)cc(Br)cc2Br)c(Br)c1
not listed: [4] | [7] | [15] | [19]
inactive: all other assays above

COc1ccccc1N
not listed: [12] | [13] | [15] | [18] | [19] | [20]
inactive: all other assays above

N#Cc1ccccc1N
not listed: [5] | [7] | [12] | [13] | [15] | [17]
inactive: all other assays above

OC(Cc1ccccc1Cl)(Cn1cncn1)C1(Cl)CC1 (centres undefined)
not listed: [15] | [16] | [17] | [20]
inactive: all other assays above

N#Cc1cccnc1
inactive: [1] | [2] | [3] | [16] | [20] | [7] | [14] | [8] | [9] | [10] | [11]

Cc1ccccc1OP(=O)(Oc1ccccc1)Oc1ccccc1
active: [11] 12.3 µM
not listed: [4] | [6] | [7] | [15] | [17] | [20]
inactive: all other assays above

Brc1c(Br)c(Br)c(Oc2c(Br)c(Br)c(Br)c(Br)c2Br)c(Br)c1Br
not listed: [4] | [6] | [13] | [15]
inactive: all other assays above

O=[N+]([O-])c1ccccc1O
not listed: [4] | [13] | [15] | [19] | [20]
inactive: all other assays above

CC(c1ccc(O)cc1)c1ccc(O)cc1
active: [2] 130 µM | [11] 67.4 µM
not listed: [5] | [13] | [15] | [16] | [17] | [19] | [20]
inactive: all other assays above

O=[N+]([O-])c1cccc2ccccc12
active: [11] 23.7 µM
not listed: [5] | [7] | [12] | [13] | [15] | [19] | [20]
inactive: all other assays above

Cc1ccc(OP(=O)(Oc2ccc(C)cc2C)Oc2ccc(C)cc2C)c(C)c1
active: [19] 25.9 µM | [11] 12.3 µM
not listed: [5] | [6] | [7] | [14] | [15] | [20]
inactive: all other assays above

O=C(O)COc1ccc(Cl)cc1
not listed: [7] | [13] | [15] | [18] | [19]
inactive: all other assays above

C[C@]12CC[C@@H](O)C[C@@H]1CC[C@@H]1[C@@H]2CC[C@]2(C)C(=O)CC[C@@H]12
not listed: [4] | [6] | [7] | [13] | [15] | [17] | [18]
inactive: all other assays above

Reference: PubChem BioAssay (EPA / NIEHS)
